Screening data deposited in PubChem by National Center for Advancing Translational Sciences (NCATS).
An excerpt weighted towards active compounds, which were near 6.9% of everything screened.
VDR inhibitor – blocks the human vitamin D receptor; P11473; VDR-SRC2-3 peptide fluorescence polarization, 2 h; Potency, µM, without a hit: max response, negative = inhibition, hits mostly inhibitors; 0.93% of 400,000 active; also: % is scaled to controls: 0 for no effect and ±100 for the full control effect
Target sequence (P11473 whole entry, looked up): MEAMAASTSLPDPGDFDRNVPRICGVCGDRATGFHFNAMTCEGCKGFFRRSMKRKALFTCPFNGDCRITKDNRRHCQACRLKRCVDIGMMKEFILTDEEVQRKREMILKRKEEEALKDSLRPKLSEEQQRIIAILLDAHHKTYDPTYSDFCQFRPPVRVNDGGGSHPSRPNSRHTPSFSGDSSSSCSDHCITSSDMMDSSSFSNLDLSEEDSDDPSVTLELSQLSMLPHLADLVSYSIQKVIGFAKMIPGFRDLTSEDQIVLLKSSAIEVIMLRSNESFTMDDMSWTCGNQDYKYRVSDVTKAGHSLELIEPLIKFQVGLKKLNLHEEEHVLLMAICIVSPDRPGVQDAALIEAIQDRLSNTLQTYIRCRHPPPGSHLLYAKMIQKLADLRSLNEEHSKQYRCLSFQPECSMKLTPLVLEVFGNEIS
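Compounds are added to VDR with labelled SRC2-3 coactivator peptide and held 2 h at room temperature. Inhibition of the VDR–peptide interaction is then read as a change in fluorescence polarization.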
PLK1 PBD block – blocks phosphopeptide binding to human PLK1 polo-box domain | Plk1 PBD binding of FITC phosphopeptide, fluorescence polarization | Potency, µM, for inactives: max response, negative = inhibition, actives largely listed as inhibitors | 2.8% of 360,000 active | AID 720504; also: series mostly up to about 57 µM; % is scaled to controls: 0 for no effect and ±100 for the full control effect; nearly all actives have a fitted effect of over 65% in size
L3MBTL1 block – blocks human L3MBTL1 | AlphaScreen L3MBTL1–H3K9me1 peptide binding | Potency, µM (series often up to 57.1 µM), for the others: at the highest dose activity, negative = inhibition, hits mostly inhibitors | 0.66% of 230,000 active | AID 485360; also: % is scaled to controls: 0 for no effect and ±100 for the full control effect; nearly all actives have a fitted effect of over 60% in size
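Displacement of a biotinylated histone H3(1-15) peptide monomethylated at Lys9 (75 nM) from L3MBTL1 (50 nM) was measured by AlphaScreen after a 30 min room-temperature compound incubation; cefsulodin titration served as intraplate control.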
JMJD2A Tudor inh – blocks the human JMJD2A Tudor domain; O75164; AlphaScreen JMJD2A-Tudor / H3K4me3 peptide binding; Potency, µM (doses to about 114 µM), without a hit: top-dose activity change, negative = inhibition, most hits filed as inhibitors; 4.4% of 390,000 active; also: % is scaled to controls: 0 for no effect and ±100 for the full control effect; nearly all actives have a fitted effect of over 50% in size
BAZ2B block – BAZ2B (human) inhibition | Potency, µM (series often up to 114 µM), inactives show at the highest dose activity change, negative = inhibition, actives largely listed as inhibitors | Q9UIF8 | 4.4% of 360,000 active | AlphaScreen BAZ2B-H3K14Ac peptide displacement; also: % is scaled to controls: 0 for no effect and ±100 for the full control effect; nearly all actives have a fitted effect of over 60% in size
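Inhibition is scored as reduced AlphaScreen emission. The BAZ2B/b-H3(5-23)K14Ac complex (50 nM each) in PBS pH 7.4, 0.01% Tween-20 meets compound (up to 110 uM) for 30 min at RT before bead addition.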
HP1b binding inh – blocks HP1-beta chromodomain binding to methylated histone tails; P83916; AlphaScreen HP1-beta / biotin-H3K9me3 peptide binding; Potency, µM (series often up to 114 µM), for inactives: top-dose activity change, negative = inhibition, actives largely listed as inhibitors; 0.56% of 390,000 active; AID 540317; also: nearly all actives have a fitted effect of over 70% in size
Target sequence (P83916 whole entry, looked up): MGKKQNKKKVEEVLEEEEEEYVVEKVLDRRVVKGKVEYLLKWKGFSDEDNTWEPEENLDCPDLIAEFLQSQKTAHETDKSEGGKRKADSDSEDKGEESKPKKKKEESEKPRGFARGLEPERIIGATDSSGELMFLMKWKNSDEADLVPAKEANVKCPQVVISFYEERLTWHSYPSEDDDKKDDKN
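HP1-beta protein (50 nM final) preincubated 30 min at room temperature with biotinylated H3(1-18)K9me3 peptide (50 nM) in PBS pH 7.4, 0.01% Tween-20, then compound added for 30 min. AlphaScreen streptavidin donor/nickel chelate acceptor beads (10 ug/mL final), 30 min dark, luminescence read.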
The depositor's hits bear a star; ? = inconclusive; . = not tested or not shown; ! = repeats disagree; [ ] = dose if it differs, or a comment. Calls follow the shape of the dose curve; as a rule, active = well fitted curve in the direction sought with a large enough effect; inconclusive = small, poorly fitted or top-dose-only effect, or another doubt; inactive = no such curve, though single readings can be large; an effect the other way counts as inactive or inconclusive. Potency is read from the fitted curve at half-maximal effect.

SMILES	VDR inhibitor	PLK1 PBD block	L3MBTL1 block	JMJD2A Tudor inh	BAZ2B block	HP1b binding inh
CCC(C(=O)Nc1ccc(C(=O)OC)cc1)n1nc(-c2ccc(C)cc2)c2c(c1=O)CCCC2 (stereo unspecified)	1%	.	.	-22%	8%	53%
COc1ccc(/C=N/NC(=O)c2nnn(-c3nonc3N)c2-c2cccs2)cc1OC	2%	-16%	.	-23%	56µM*	28%
COc1ccccc1OCc1nc(C#N)c(N2CCCC2)o1	-9%	-12%	-30%	-21%	-35%	-4%
CC1=CC(=O)C(C(C)C)=C/C1=N/OS(=O)(=O)c1ccccc1	-27%	-17%	-29%	45µM*	14µM*	?
Cc1cc(C)c(CSc2nnc(C)n3c2cc2occc23)c(C)c1	-7%	.	.	?	40µM*	?
COc1cc(CNCc2ccc(OC)c(OC)c2OC)cc(OC)c1	-14%	-12%	.	2.5µM*	50µM*	-50%
CCc1ccc(S(=O)(=O)Nc2ccc(O)c3c(=O)cc(-c4ccccc4Cl)oc23)cc1	11%	-9%	.	?	-22%	20%
CCn1nc(-c2ccccc2)c2nc3ccccc3nc21	7%	?	45%	96%	93%	137%
O=C(Nc1ccc2c(c1)C(=O)c1ccccc1-2)c1ccccc1	10%	2%	.	-10%	.	16%
Cc1cc(-c2ccccc2)nc(N/N=C/c2ccccc2)n1	-4%	-12%	.	-24%	-3%	11%
Nc1nc(CN2CCCCCC2)nc(Nc2ccc(F)cc2)n1	5%	?	.	79µM*	7.1µM*	19%
COc1cc(C(=O)Nc2c(C(=O)Nc3ccccc3F)oc3ccccc23)cc(OC)c1OC	19%	.	.	-14%	-1%	32%
O=C1CCCC2=C1C(c1ccc(Br)cc1)c1c([nH]c(=S)[nH]c1=O)N2 (stereo unspecified)	?	27µM*	-16%	40µM*	?	-24%
CCOc1ccc(-c2nnn(CCC#N)n2)cc1OC	?	19µM*	7%	?	-7%	-13%
Cc1cc(OCC(=O)N(C)Cc2ccccc2)ccc1Cl	-6%	-4%	-3%	17%	11%	46%
O=S(=O)(Nc1ncnc2sc3c(c12)CCC3)c1ccc2ccccc2c1	19%	34µM*	.	-33%	?	-4%
COc1ccc(NC(=O)c2c(C)oc3ccc(O)c(CN4CCC(C)CC4)c23)cc1Cl	1%	.	.	?	?	-11%
COc1ccc(-n2nc(C(=O)Nc3ccccn3)c3c4ccccc4n(C)c3c2=O)cc1	-15%	.	.	-17%	.	22%
Cc1ccc(NC2=C(N3CCCCC3)C(=O)c3ccccc3C2=O)cc1	-53%	-11%	-10%	14µM*	-28%	?
COc1cccc(C2=Nc3cccc4cccc(c34)N2)c1	-21%	-11%	-11%	50µM*	40µM*	?
C=CCNC(=S)Nc1ccc2cn[nH]c2c1	1%	-17%	-2%	-12%	2%	14%
COc1ccc(NC(=O)CC2C(=O)N(c3ccc(C)cc3)C(=O)N2Cc2cccnc2)cc1 (stereo unspecified)	14%	.	.	4%	-13%	35%
Cc1ccc(NC(=O)Cn2c(=O)n(CC3CCC(C(=O)NC(C)C)CC3)c(=O)c3sccc32)cc1 (stereo unspecified)	6%	.	.	-9%	-11%	41%
O=C(/C(=C/O)N=Nc1cccc(C(F)(F)F)c1)c1ccccc1	-4%	-12%	?	45µM*	25µM*	?
C=CCNc1nc(-c2c(C)nc3ncccn23)cs1	-11%	-9%	-2%[2.29 µM]	-11%	-4%	14%
SMILES	VDR inhibitor	PLK1 PBD block	L3MBTL1 block	JMJD2A Tudor inh	BAZ2B block	HP1b binding inh
CCc1ccc(CN(C(=O)c2ccc(OC)cc2)C2CCS(=O)(=O)C2)cc1 (stereo unspecified)	0%	.	.	7%	1%	14%
Oc1ccc(CN2CCc3ccccc3C2)c2cccnc12	2%	-10%	.	10µM*	5.6µM*	-18%
COc1ccccc1C1CCN(Cc2cccc([N+](=O)[O-])c2)CC1	-7%	3%	-20%	?	?	-5%
CCOC(=O)c1cnc2c(-c3ccc(F)cc3)cnn2c1C(F)(F)F	-24%	-10%	-6%	35µM*	-33%	26%
COc1ccccc1/C=C/C(=O)NCCc1ccccn1	27%	-1%	.	-1%	-34%	22%
Cn1c(CCc2nc3ccccc3[nH]2)nnc1SCC#N	-19%	19µM*	48%	?	19%	-7%
COc1cccc(CNc2ccc(S(N)(=O)=O)cc2)c1OCc1ccccc1F	-14%	-12%	-6%	-28%	-36%	-2%
COc1ccccc1CNC(=O)c1ccc2nc(CCc3ccccc3)oc2c1	1%	.	.	-17%	0%	26%[57 µM]
O=C(NCCc1cccs1)Nc1nnc([C@H]2C[C@H](O)[C@@H](CO)O2)s1	.	0%	.	.	.	.
CC(C)CCNC(=O)c1cnc2sc(N3CCCCC3)nn2c1=O	6%	.	.	1%	1%	25%
COc1ccc2oc(=O)c(/C(C)=N/Nc3ccccc3)cc2c1	-5%	19µM*	.	-23%	.	41%
O=C(Cn1cnc([N+](=O)[O-])n1)c1ccc(O)c(O)c1	-5%	-5%	.	?	79µM*	18%
O=C1CC(c2ccco2)Cc2nc(Nc3nc(-c4ccccc4)c4ccccc4n3)ncc21 (stereo unspecified)	0%	-15%	1%	-21%	-5%	16%
Cc1ccc(C(C)C)c(OCCNCCc2ccccc2)c1	-22%	1%	-10%	25µM*	?	?
COc1cc(C)c(-c2[nH]ncc2-c2csc(C)n2)c(O)c1	-13%	30µM*	1%	-31%	-10%	1%
COc1cc(/C=C2/C(=O)NN(c3ccc(C)c(Cl)c3)C2=O)cc([N+](=O)[O-])c1O	?	?	.	?	32µM*	-18%
COC(=O)c1ccc(C(=O)OC)c(NC(=O)N2CC3CCCN3c3ccccc32)c1 (stereo unspecified)	10%	.	.	?	25µM*	-17%
COc1cc(/C=C/C(=O)OC2CC3CCC2(C)C3(C)C)ccc1O (stereo unspecified)	-5%	-12%	.	-33%	-39%	-1%
Cc1n[nH]c(=S)n1/N=C/c1ccccc1OCc1ccc(Cl)cc1	-4%	-14%	4%	50µM*	8%	20%
COc1cc(OC)cc(N2CC(C)(C)C2=O)c1	-24%	21µM*	16%	-29%[11.4 µM]	1%	3%
CC(C)c1ccc(/C=N/N2CCCCC2)cc1	-14%	-12%	-11%	?	32µM*	22µM*
